# Assay results taken from PubChem BioAssay AID2284203 (EPA ToxCast).
# Calls of active or inactive are those of the source. How the source made its calls: active means hit-call score of the fitted dose curve at least 0.9, where 1 is the maximum; inactive means score below 0.9.
# Molecular target: human Serotonin Transporter (SET), SLC6A4 (gene 6532) (UniProt P31645)
# Test: ERF_FR_TR_hSLC6A4: Eurofins (ERF) Radioligand Binding LeadHunter Assay for human Serotonin Transporter (SET) human Agonism
# Description: ERF_FR_TR_hSLC6A4 is a biochemical, single-readout assay that uses extracted gene-proteins in a cell-free assay. Measurements were taken 1 hour after chemical dosing in a 96-well plate. See SET Human Serotonin Transporter Binding (Antagonist Radioligand) Assay, Cerep.ERF_FR_TR_hSLC6A4 is an assay component calculated from the ERF_FR_TR_hSLC6A4 assay. It is designed to measure radioligand binding using a type of binding reporter as detected by scintillation counting with radiometry technology.Data from the assay component ERF_FR_TR_hSLC6A4 was analyzed at the assay endpoint, ERF_FR_TR_hSLC6A4, in the positive analysis fitting direction relative to DMSO as the negative control and baseline of activity. Using a type of binding reporter, loss-of-signal activity can be used to understand changes in enzymatic activity as they relate to gene SLC6A4. To generalize the intended target to other relatable targets, this assay endpoint is annotated to the transporter intended target family, where the subfamily is SLC6 / Monoamine.
# Human recombinant serotonin transporter expressed in human HEK-293 cells are used in modified Tris-HCl buffer pH 7.4. A 2 ug aliquot is incubated with 0.4 nM [3H]Paroxetine for 60 minutes at 25C. Non-specific binding is estimated in the presence of 10 uM imipramine. Transporters are filtered and washed. The filters are then counted to determine [3H]Paroxetine specifically bound. Compounds are screened at 10 uM. Membrane protein may change from lot to lot; the concentration used will be adjusted if necessary.
# Sequence of human Serotonin Transporter (SET), SLC6A4 (gene 6532) (P31645 whole entry, looked up): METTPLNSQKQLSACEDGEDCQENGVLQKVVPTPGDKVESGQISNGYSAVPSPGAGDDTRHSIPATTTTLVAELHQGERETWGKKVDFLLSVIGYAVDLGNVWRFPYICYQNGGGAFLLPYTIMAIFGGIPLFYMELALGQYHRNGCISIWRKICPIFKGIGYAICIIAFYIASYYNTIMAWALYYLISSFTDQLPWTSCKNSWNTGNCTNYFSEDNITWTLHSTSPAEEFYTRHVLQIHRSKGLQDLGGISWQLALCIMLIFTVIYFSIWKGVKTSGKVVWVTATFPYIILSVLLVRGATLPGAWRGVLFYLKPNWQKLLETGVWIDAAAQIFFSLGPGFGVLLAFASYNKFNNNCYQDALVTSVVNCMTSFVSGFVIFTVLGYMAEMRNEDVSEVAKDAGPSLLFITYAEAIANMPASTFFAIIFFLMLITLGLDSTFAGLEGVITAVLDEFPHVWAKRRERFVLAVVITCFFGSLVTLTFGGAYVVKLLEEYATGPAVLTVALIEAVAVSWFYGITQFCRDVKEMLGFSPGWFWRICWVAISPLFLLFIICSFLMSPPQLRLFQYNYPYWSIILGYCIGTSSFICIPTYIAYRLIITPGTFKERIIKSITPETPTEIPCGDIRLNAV
Structure (SMILES),AC50,outcome
COc1cc(/C=C/C(=O)CC(=O)/C=C/c2ccc(O)c(OC)c2)ccc1O,2120 nM (active),
CCCCC[C@H](O)CC(=O)CCc1ccc(O)c(OC)c1,,inactive
O=C(/C=C/c1ccc(O)cc1)CC(=O)/C=C/c1ccc(O)cc1,3200 nM (active),
